Measurements published in PubChem BioAssay AID651820 (National Center for Advancing Translational Sciences (NCATS), 2012).
Among all 340,000 compounds or so, about 12,000 (3.5%) were called active. About 18% were inconclusive and are not listed. Calls follow the shape of the dose curve; as a rule, active = well fitted inhibition curve with a large enough effect; inconclusive = small, poorly fitted or top-dose-only effect, or another doubt; inactive = no such curve, though single readings can be large or run the other way. The full list was thinned out, with actives kept by preference.

Assay: qHTS Assay for Inhibitors of Hepatitis C Virus (HCV)
Details: Huh7.5.1 HCVcc-Cre infection, luciferase reporter, 44 h; series mostly up to 41.8 µM; activity change, negative = inhibition: at the top concentration
Method in brief: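 Compounds are dispensed onto cells plated 4 h earlier at 1,000 per well, with HCVcc-Cre virus (about 0.5 moi) added next. Following 44 h of culture, luminescent signal is measured for 15 sec after 15 min with substrate at room temperature.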
% is scaled to controls: 0 for no effect and ±100 for the full control effect; potency is read from the fitted curve at half-maximal effect.

Structure (SMILES) | activity change, negative = inhibition | Potency
CCCc1nc(NCc2ccc3c(c2)OCO3)c2nnn(Cc3ccccc3Cl)c2n1 | 9.92% (inactive) | –
C#CC(C)(C)NC(=O)CSc1nc2c(c(=O)n(C)c(=O)n2C)n1CCCC | -15.9% (inactive) | –
CCCn1nnc2sc3c(c2c1=O)CCC(C)C3 (stereo not drawn) | 0.285% (inactive) | –
C=C(C)CNC(=O)c1ccc(OC2CCN(C(=O)COC)CC2)cc1 | 12.3% (inactive) | –
Cc1ccc(S(=O)(=O)Nc2ccc(F)c(S(=O)(=O)N3CCOCC3)c2)cc1 | 12.7% (inactive) | –
Cc1cccc(OCCC(=O)OCc2csc(CC(=O)Nc3ccccc3C)n2)c1 | -5.01% (inactive) | –
COc1ccc(-c2c(C#Cc3ccccc3)c3ccccc3n2C)cc1 | -1.44% (inactive) | –
CN1C(=O)[C@H]2[C@@H](/C=C/c3ccccc3)N3C(=O)CN(Cc4ccc(-c5ccccc5)cc4)C(=O)[C@@]3(C)[C@H]2C1=O | 1.62% (inactive) | –
CCc1cc2c(NC(Cc3ccccc3)C(=O)O)ncnc2s1 (stereo not drawn) | 8.03% (inactive) | –
OC(CN=c1sc2ccccc2n1CC(O)COc1ccccc1)COc1ccccc1 (stereo not drawn) | – | 11.2 µM (active)
Cc1nnc(N/N=C/c2cccs2)[nH]c1=O | 15.5% (inactive) | –
CN(C(=O)CSc1cccc[n+]1[O-])C1CCCCC1 | 0.125% (inactive) | –
CN(Cc1cccs1)C(=O)CN1C(=O)c2ccccc2S1(=O)=O | 33.4% (inactive) | –
COc1ccc(S(=O)(=O)NCc2ccc(C(=O)N3CCC4(CC3)OCCO4)cc2)cc1 | 17.5% (inactive) | –
Cc1cc(N2CCOCC2)nc(-c2ccc(Br)cc2)n1 | – | 10 µM (active)
CCOc1ccc(CC(=O)NCCS(=O)(=O)N2CCN(c3ccccc3)CC2)cc1 | -0.883% [at 8.37 µM] (inactive) | –
Cc1ccc(N(Cc2cc3ccccc3[nH]c2=O)C(=O)c2cccs2)cc1 | -18.6% (inactive) | –
Cc1cc(OCCCCOc2ccc(C#N)cc2)ccc1[N+](=O)[O-] | – | 8.91 µM (active)
O=C(Nc1cccc(C(F)(F)F)c1)c1cnccn1 | 11.3% (inactive) | –
CCOC(=O)[C@H]1[C@H]2COc3ccc(Br)cc3[C@@H]2N2C(=O)CN(C)C(=O)[C@@]12C | 47.2% (inactive) | –
COc1cc(OC)cc(-c2c(C#Cc3ccsc3)c3cc(-c4ccc(SC)cc4)ccc3n2C)c1 | -10.3% (inactive) | –
COCCNC(=S)N/N=C/c1c(C)[nH]c2ccccc12 | – | 10 µM (active)
COc1cccc(Nc2nc(N)c([N+](=O)[O-])c(NCc3ccco3)n2)c1 | – | 10 µM (active)
COc1ccc(OC)c(S(=O)(=O)Nc2ccccc2F)c1 | 20.6% (inactive) | –
CC(C)(C)OC(=O)CNC(=O)c1[nH]cnc1C(=O)N[C@@H](CCCCN)C(=O)OC(C)(C)C | 21.6% (inactive) | –
CCOCCCNCc1cc(Br)ccc1OCC | -11.4% (inactive) | –
COc1ccc2c(c1)C(=O)Nc1cc(Cl)ccc1N2 | -25.5% (inactive) | –
O=C(NNc1nc(N2CCCC2)nc(N2CCCC2)n1)c1ccccc1 | -16.4% (inactive) | –
